# Data from PubChem BioAssay.
# Active and inactive are the calls of the source.
# What was measured:
# [1] = system: Plasmodium falciparum Sir2 (PF13_0152, Sir2A); test: pfSir2 binders on small-molecule microarrays, primary screen, biochemical, small-molecule microarray, 635 nm fluorescence (AID 1098); conditions: small-molecule microarray binding, fluorescence 635 nm; higher = more signal;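 further: score merges spot fluorescence intensity with its signal-to-noise ratio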
# [2] = small-molecule microarray binders of probe aDKK1, primary screen, biochemical, biotinylated probe, 635/667 nm fluorescence (AID 1099); conditions: higher = more signal;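 further: score merges 667nm spot fluorescence with signal to noise across triplicate slides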
# [3] = small-molecule microarray binders of probe aCHRDL2, primary screen, biochemical, biotinylated probe, 635/667 nm fluorescence (AID 1100); conditions: higher = more signal
# [4] = splicing luciferase reporter signal modulators, primary screen, spliceosome inhibition project, cell-based, HEK293, splice +/- reporter (AID 1101); conditions: luminescence, 24 h, higher = more signal, called active from +8 up or from −8 down;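 further: HEK293 cells carrying a splicing-competent luciferase reporter gene; test concentration not given here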
# [5] = target: Fibroblast growth factor 10 (Homo sapiens) (UniProt O15520); test: FGF10 binders on small-molecule microarrays, primary screen, biochemical, small-molecule microarray, 635 nm fluorescence (AID 1102); conditions: FGF10 binding, fluorescence 635 nm, higher = more signal
# Chain of Fibroblast growth factor 10 (Homo sapiens) (O15520 whole entry, looked up): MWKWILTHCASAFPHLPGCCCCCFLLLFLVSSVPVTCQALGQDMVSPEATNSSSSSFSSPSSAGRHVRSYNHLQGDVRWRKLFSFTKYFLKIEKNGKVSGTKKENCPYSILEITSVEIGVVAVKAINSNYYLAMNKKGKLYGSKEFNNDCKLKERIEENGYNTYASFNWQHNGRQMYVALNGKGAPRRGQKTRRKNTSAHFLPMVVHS
# [6] = system: glycogen synthase kinase-3 (GSK3A per assay name; protocol says GSK3B); test: GSK3 binders on small-molecule microarrays, primary screen, biochemical, small-molecule microarray, 635 nm fluorescence, GSK3A (AID 1103); conditions: small-molecule microarray binding, fluorescence 635 nm; higher = more signal; further: the record names both GSK3A and GSK3B
# [7] = target: Epidermal growth factor receptor (Homo sapiens) (UniProt P00533); test: EGFR binders on small-molecule microarrays, primary screen, biochemical, small-molecule microarray, 635 nm fluorescence (AID 1104); conditions: EGFR binding, higher = more signal;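 further: score merges 667 nm emission intensity with spot signal to noise over triplicate slides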
# Chain of Epidermal growth factor receptor (Homo sapiens) (P00533 whole entry, looked up): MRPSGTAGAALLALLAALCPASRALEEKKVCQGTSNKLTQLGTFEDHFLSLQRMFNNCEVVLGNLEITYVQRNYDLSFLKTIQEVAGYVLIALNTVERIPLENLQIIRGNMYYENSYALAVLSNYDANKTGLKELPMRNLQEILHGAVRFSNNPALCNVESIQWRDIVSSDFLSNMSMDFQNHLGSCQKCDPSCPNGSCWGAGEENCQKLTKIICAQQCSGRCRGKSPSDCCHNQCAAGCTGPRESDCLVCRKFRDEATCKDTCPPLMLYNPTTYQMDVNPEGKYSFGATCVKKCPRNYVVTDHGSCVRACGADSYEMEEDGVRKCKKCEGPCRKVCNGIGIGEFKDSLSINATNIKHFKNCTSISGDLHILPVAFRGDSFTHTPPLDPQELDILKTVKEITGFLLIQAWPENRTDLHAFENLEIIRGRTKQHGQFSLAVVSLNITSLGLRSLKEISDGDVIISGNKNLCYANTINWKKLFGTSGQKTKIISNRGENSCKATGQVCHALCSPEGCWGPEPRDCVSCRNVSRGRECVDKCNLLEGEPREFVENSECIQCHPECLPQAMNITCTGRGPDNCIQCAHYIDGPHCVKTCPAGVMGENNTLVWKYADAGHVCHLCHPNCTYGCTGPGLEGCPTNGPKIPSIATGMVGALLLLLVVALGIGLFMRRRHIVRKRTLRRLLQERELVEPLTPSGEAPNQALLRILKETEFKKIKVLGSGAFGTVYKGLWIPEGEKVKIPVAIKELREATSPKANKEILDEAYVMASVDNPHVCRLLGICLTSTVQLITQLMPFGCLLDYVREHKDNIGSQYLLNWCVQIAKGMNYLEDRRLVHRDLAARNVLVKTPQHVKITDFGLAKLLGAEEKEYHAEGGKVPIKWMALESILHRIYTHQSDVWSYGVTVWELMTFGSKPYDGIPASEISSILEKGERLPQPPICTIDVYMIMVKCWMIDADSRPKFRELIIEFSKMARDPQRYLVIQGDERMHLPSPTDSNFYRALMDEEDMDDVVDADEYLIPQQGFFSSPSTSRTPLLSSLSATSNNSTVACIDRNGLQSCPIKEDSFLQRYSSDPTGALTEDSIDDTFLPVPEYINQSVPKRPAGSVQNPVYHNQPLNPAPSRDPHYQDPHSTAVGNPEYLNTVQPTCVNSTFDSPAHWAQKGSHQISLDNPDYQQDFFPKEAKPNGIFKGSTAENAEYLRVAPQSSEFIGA
# [8] = target: Follistatin-related protein 3 (Homo sapiens) (UniProt O95633); test: FSTL3 binders on small-molecule microarrays, primary screen, biochemical, small-molecule microarray, 635 nm fluorescence (AID 1105); conditions: FSTL3 binding, higher = more signal;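 further: score merges emission near 667 nm and signal to noise per printed spot across three slides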
# Chain of Follistatin-related protein 3 (Homo sapiens) (O95633 whole entry, looked up): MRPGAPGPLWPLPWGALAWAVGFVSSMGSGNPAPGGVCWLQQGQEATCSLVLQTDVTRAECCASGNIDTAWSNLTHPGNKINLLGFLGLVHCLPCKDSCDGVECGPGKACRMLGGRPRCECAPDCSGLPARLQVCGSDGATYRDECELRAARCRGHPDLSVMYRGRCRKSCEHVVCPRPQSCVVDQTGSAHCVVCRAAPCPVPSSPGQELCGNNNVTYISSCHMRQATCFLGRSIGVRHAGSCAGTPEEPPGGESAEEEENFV
# [9] = target: Dickkopf-related protein 1 (Homo sapiens) (UniProt O94907); test: DKK1 binders on small-molecule microarrays, primary screen, biochemical, small-molecule microarray, 635 nm fluorescence scan (AID 1106); conditions: DKK1 binding, higher = more signal;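 further: score merges emission near 667 nm with signal to noise over three replicate slides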
# Chain of Dickkopf-related protein 1 (Homo sapiens) (O94907 whole entry, looked up): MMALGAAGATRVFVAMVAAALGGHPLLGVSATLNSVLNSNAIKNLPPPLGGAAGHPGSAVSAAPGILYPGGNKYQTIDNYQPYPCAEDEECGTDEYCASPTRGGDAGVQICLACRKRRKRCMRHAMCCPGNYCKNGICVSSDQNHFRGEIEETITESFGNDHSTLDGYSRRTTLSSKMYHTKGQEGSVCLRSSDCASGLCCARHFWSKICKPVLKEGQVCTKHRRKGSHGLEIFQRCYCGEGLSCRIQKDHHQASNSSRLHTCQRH
# [10] = system: Inhibin beta A chain (activin A); test: INHBA (activin A) binders on microarrays, primary screen, biochemical, small-molecule microarray, 635 nm fluorescence scan (AID 1107); conditions: small-molecule microarray binding, higher = more signal;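 further: mouse activin A protein probed at 4.33 µg/mL on printed slides; score merges bound-protein fluorescence near 667 nm with spot signal-to-noise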
# [11] = system: Human papillomavirus type 1a protein E7 (residues 44-93); test: HPV1a E7 fragment binders on microarrays, primary screen, biochemical, small-molecule microarray, residues 44-93, 635 nm fluorescence (AID 1108); conditions: small-molecule microarray binding, fluorescence 635 nm; higher = more signal;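 further: E7 fragment applied at 1 µg/mL in TBST for 1 h at 4 C; score combines spot fluorescence with its signal to noise ratio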
# [12] = modulators of HCV replicon luciferase signal, primary screen, HCV replication inhibitor project, Huh7 cells, luciferase reporter (AID 1109); conditions: 48 h, higher = more signal;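 further: huh7 hepatoma cells harbouring a luciferase neomycin HCV replicon reporter; luciferase luminescence as measure of HCV replicon replication; test concentration not given here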
# [13] = target: Left-right determination factor 2 (Homo sapiens) (UniProt O00292); test: LEFTY2 binders on small-molecule microarrays, primary screen, biochemical, small-molecule microarray, 635 nm fluorescence scan (AID 1110); conditions: LEFTY2 binding, higher = more signal
# Chain of Left-right determination factor 2 (Homo sapiens) (O00292 whole entry, looked up): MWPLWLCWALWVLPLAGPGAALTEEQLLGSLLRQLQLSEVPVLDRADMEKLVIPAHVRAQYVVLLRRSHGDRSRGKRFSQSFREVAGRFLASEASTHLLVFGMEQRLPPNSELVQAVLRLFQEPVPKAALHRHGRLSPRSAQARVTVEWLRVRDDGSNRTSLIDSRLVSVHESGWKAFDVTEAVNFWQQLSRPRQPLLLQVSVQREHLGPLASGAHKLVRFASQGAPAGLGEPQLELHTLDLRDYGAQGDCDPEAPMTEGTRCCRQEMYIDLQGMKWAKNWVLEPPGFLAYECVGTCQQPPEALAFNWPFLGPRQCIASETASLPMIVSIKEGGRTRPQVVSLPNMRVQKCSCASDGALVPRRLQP
# [14] = target: Calmodulin-1 (Homo sapiens) (UniProt P0DP23); test: CALM1 binders on microarrays, EGTA buffer, profiling panel, biochemical, small-molecule microarray, Cy5-labelled CALM1 (AID 1111); conditions: Cy5-CALM1 binding fluorescence, higher = more signal;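 further: labelled calmodulin applied in Tris saline Tween buffer holding calcium plus EGTA and DTT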
# [15] = target: Calmodulin-1 (Homo sapiens) (UniProt P0DP23); test: calcium-bound CALM1 binders on microarrays, profiling panel, artefact control for SMM control-protein annotation, biochemical, small-molecule microarray, Cy5-labelled CALM1, plus calcium (AID 1112); conditions: Cy5-CALM1 binding fluorescence, higher = more signal;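 further: score merges spot fluorescence with signal to noise from triplicate slides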
# [16] = small-molecule microarray binders of probe aWnt5a, primary screen, biochemical, biotinylated probe, 635/667 nm fluorescence (AID 1113); conditions: higher = more signal;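 further: score merges 667 nm fluorescence intensity with signal-to-noise per printed feature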
# [17] = small-molecule microarray binders of probe aShh, primary screen, biochemical, biotinylated probe, 635/667 nm fluorescence (AID 1114); conditions: higher = more signal;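 further: probe is biotin-labelled aShh protein from a stem cell growth factor screen; measures binding of labelled protein to compounds printed on the slide; score merges feature fluorescence at 667 nm with signal-to-noise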
# [18] = small-molecule microarray binders of probe aNog, primary screen, biochemical, biotinylated probe, 635/667 nm fluorescence (AID 1115); conditions: higher = more signal;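 further: probe is biotinylated aNog protein used at 0.15 µg/mL for 1 h at 4 C; z-score combines 667 nm fluorescence of each spot with its signal to noise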
# [19] = target: Torsin-1A-interacting protein 1 (Homo sapiens) (UniProt Q5JTV8); test: LAP1 binders from COS7 cell lysate, primary screen, small-molecule microarray, 635/667 nm fluorescence (AID 1116); conditions: COS7-hLAP1 lysate binding, 635 nm fluorescence, higher = more signal
# Chain of Torsin-1A-interacting protein 1 (Homo sapiens) (Q5JTV8 whole entry, looked up): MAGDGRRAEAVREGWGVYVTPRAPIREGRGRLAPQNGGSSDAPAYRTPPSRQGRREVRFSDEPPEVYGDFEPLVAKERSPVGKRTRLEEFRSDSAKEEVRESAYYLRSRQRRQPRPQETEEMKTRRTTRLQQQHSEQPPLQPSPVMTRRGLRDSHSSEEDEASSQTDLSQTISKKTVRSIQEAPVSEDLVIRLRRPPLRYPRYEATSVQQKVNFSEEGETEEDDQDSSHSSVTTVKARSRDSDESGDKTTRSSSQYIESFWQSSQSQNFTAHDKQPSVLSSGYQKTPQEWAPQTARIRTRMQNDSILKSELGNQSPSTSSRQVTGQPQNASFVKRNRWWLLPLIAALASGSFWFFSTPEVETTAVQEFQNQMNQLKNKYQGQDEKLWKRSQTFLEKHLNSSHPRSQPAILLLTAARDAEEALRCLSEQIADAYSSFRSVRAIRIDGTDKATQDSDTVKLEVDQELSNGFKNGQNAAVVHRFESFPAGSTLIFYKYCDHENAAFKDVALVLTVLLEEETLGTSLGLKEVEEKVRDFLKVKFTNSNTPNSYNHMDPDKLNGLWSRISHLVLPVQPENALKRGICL
# [20] = target: Alpha-bungarotoxin (Bungarus multicinctus) (UniProt P60615); test: alpha-bungarotoxin binders on microarray, profiling panel, artefact control for SMM control protein annotation, biochemical, small-molecule microarray, Alexa647 label, 635/667 nm fluorescence (AID 1117); conditions: alpha-BTX-A647 binding fluorescence, higher = more signal
# Chain of Alpha-bungarotoxin (Bungarus multicinctus) (P60615 whole entry, looked up): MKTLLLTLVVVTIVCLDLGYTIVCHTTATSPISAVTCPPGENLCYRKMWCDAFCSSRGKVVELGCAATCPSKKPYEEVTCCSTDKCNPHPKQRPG
SMILES,composite z-score [1],composite z-score [2],composite z-score [3],z-score [4],composite z-score [5],composite z-score [6],composite z-score [7],composite z-score [8],composite z-score [9],composite z-score [10],composite z-score [11],z-score [12],composite z-score [13],composite z-score [14],composite z-score [15],composite z-score [16],composite z-score [17],composite z-score [18],composite z-score [19],composite z-score [20]
CCCCCCCCCCC(O)C1C=CC2C(=O)N(C)C(=O)C2N1NC(=O)OC(C)(C)C (stereo not given),0.18,-0.0906,0.0331,11.3 (active),-0.737,0.386,-0.0167,-0.112,-0.145,0.417,1.17,-2.54,0.186,1.41,0.953,-0.0684,0.445,0.3,-0.122,0.294
CCOC(=O)C[C@H]1[C@H](OC(=O)Cc2ccc3c(c2)OCO3)[C@@H](NC(=O)CC(C)C)c2cc(OCCCO)ccc2N1C(=O)Cc1ccc(OC)cc1,-0.25,-0.283,-0.0563,-1.86 (inactive),0.139,0.0308,-0.0638,-0.0495,0.0009,0.26,0.479,-0.948,0.073,-0.221,-0.361,-0.012,-0.138,-0.25,0.466,1.03
COc1ccc(CCNC(=O)[C@@]2(Sc3ccc(C)cc3)CC(=O)N(C3Cc4ccccc4C3)[C@@H]2c2ccc(CO)cc2)cc1,0.672,0.167,-0.0208,-1.67 (inactive),1.78,1.27,0.494,1.51,2.06,1.23,1.42,-3.04,1.25,1.07,0.616,0.0799,0.171,0.557,2.01,0.535
O=C(NCC(F)(F)F)[C@@H]1c2ccccc2C(=O)N(Cc2ccc(OC(F)(F)F)cc2)[C@H]1c1ccc(CO)cc1,1.16,-0.113,0.433,-0.693 (inactive),0.347,-0.285,-0.0633,0.284,0.0428,0.551,1.4,-0.971,0.174,-0.112,0.0084,-0.0704,0.0839,-0.224,0.148,0.173
COCCOC(=O)N1C(=O)[C@@]2(c3cc(C#CC4=CCCCC4)ccc31)[C@H](C(=O)N1CCCCCCC1)[C@H]1C(=O)O[C@H](c3ccccc3)[C@H](c3ccccc3)N1[C@@H]2c1ccc(O)cc1,0.376,0.923,1,-0.802 (inactive),0.277,0.409,0.285,0.735,0.163,1.41,1.26,-1.35,0.134,0.765,0.522,-0.001,0.156,-0.0901,0.775,0.743
O=C1N(Cc2ccccc2)Cc2ccccc2[C@@H]2OC(c3ccc(OCCCO)cc3)=N[C@]12CCS(=O)(=O)c1ccccc1,0.596,-0.0422,1.05,0.0631 (inactive),1.04,0.309,0.607,0.291,-0.222,0.772,1.4,-1.84,0.347,0.729,0.264,-0.0758,0.265,-0.319,-0.0362,1.37
C=CCC(OC(C)=O)[C@@H]1[C@@H](N(Cc2cccc3ccccc23)C(=O)Cc2ccc(OC)cc2)c2cc(OCCCO)ccc2N1C(=O)c1ccc2ccccc2n1 (stereo not given in full),-0.316,-0.0805,0.144,-0.326 (inactive),0.103,-0.135,0.124,0.484,-0.0462,1.33,0.26,-0.043,0.172,0.0729,0.259,0.0132,-0.17,-0.456,0.307,0.472
COC(=O)[C@@]1(Cc2ccc(OC)cc2)[C@H]2c3cc(C(=O)N(C)C)n(CCO)c3C[C@H]2CN1C(=O)c1ccccc1,0.137,1.14,1.27,0.994 (inactive),0.0882,-0.402,-0.735,-0.42,-1.18,1.07,-0.317,-0.441,-0.511,1.67,1.1,-0.0398,0.0044,-0.426,3.28,1.18
C=CCNC(=O)[C@@H]1[C@H]2C(=O)O[C@H](c3ccccc3)[C@H](c3ccccc3)N2[C@H](c2ccc(O)cc2)[C@@]12C(=O)N(C(=O)OCCOC)c1ccc(C#CC3(O)CCCCCC3)cc12,0.482,-0.227,0.854,-0.565 (inactive),-1.72,-1.44,-1.5,-1.45,-1.82,-1.46,-1.18,-0.0817,-2.4,-0.901,-0.123,-0.221,-0.192,-0.343,-1.28,-1.42
COc1ccc(-c2cc3c(c(CCc4ccccc4)n2)[Si](C(C)C)(C(C)C)OC3)cn1,-0.311,-0.128,-0.185,-0.0496 (inactive),-0.121,-0.926,0.168,0.282,0.0275,0.529,-0.681,-0.42,0.209,-0.113,0.151,-0.15,-0.147,-0.115,-0.0389,0.104
